From PubChem BioAssay (NCI)
This is part of a sample that, as a whole, favours compounds with a hit. Of some 83,000 tested, about 20% had one in any assay.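 Compound tested at a single concentration for 48 hours in 96-well plates; a percent growth value below 10 was scored as active.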 Unmarked numbers belong to inactive results. Activity calls are given as the source filed them.

system: SW-620 colon; test: NCI-60 one-dose screen, 48 h (100 = growth as untreated, 0 = no growth, -100 = all killed); conditions: 10 µM unless noted

| SMILES | growth |
| --- | --- |
| O=C(OCC1CCCO1)c1ccc([N+](=O)[O-])cc1 (configuration not stated) | 91.8% |
| Cc1ccc(NC(=O)c2ccccc2Cl)cc1 | 109% |
| C/C(O)=C(/C=N\C(=S)Nc1ccc(S(=O)(=O)Nc2nccs2)cc1)C(=O)Nc1ccccc1C | 95.6% |
| NC(=S)N/N=C/c1ccc(Cl)cc1 | 113% |
| Oc1ccc(CCC2CCNc3ccccc32)cc1 (configuration not stated) | 97.2% |
| O=C(NC1CCCCC1)c1ccc(Cl)cc1 | 103% |
| CCOC(=O)CO | 110% |
| CC(c1ccccc1)N(C)C (configuration not stated) | 117% |
| CC(CCC#N)(CCC#N)C(=O)c1ccccc1 | 103% |
| Cc1ccc2nc(-c3ccc(N=Cc4ccccc4O)cc3)sc2c1 | 97.8% |
| Nc1cc2ccccc2c(O)c1O | -33.6% (active) |
| CCOc1ccccc1NC(=O)CCl | 98.4% |
| CCC12OC(COc3ccccc3)CN1CCN2c1ccccc1 (configuration not stated) | 103% [100 µM] |
| Cc1ccc(S(=O)(=O)CCCl)cc1 | 110% |
| CC(C)c1ccccc1NC(=O)N1CCC(C(C)C)CC1 | 107% |
| COc1ccc(C2CC(c3ccccc3)=Nc3ccccc3S2)cc1 (configuration not stated) | 98.4% |
| NC(CO)(CO)c1ccccc1 | 96.9% |
| C=CC(=O)OC1CCC(C(C)(C)CC)CC1 (configuration not stated) | 107% |
| Cc1[nH]n(-c2ccccc2)c(=O)c1C=NC(=S)C(N)=S | 104% |

| SMILES | growth |
| --- | --- |
| NC(=O)N1CCOCC1 | 112% |
| CCC(=O)Oc1ccc2ccccc2c1 | 85.7% |
| C=CCN1CCCC1=O | 102% |
| O=C(O)c1cccc(-n2ncc(Cl)c(Cl)c2=O)c1 | 113% |
| Cc1ccc(OC(=O)c2ccccc2)cc1 | 111% |
| O=Cc1c(O)c2ccccc2[nH]c1=O | 93.8% |
| CC(=O)c1ccc(C)cc1 | 106% |
| N#Cc1ccc2nc[nH]c2c1 | 104% |
| CC(=O)[C@@]1(O)CC[C@H]2[C@@H]3CC[C@@H]4CC(=O)CC[C@]4(C)[C@H]3[C@@H](O)C[C@@]21C | 100% |
| COC(=O)Cc1cc(COC(C)=O)ccc1C | 110% |
| c1ccc(-c2ccc3ccccc3c2)cc1 | 90.5% |
| C=CCC(OC(C)=O)c1ccc(C(C)C)cc1 (configuration not stated) | 107% |
| C=C(OC(C)=O)c1ccccc1 | 97.4% |
| Nc1cccc2cccc(O)c12 | 67.4% |
| CC(=O)c1cccs1 | 108% |
| CSCCC(NC(=O)C(Cl)Cl)C(=O)O (configuration not stated) | 100% |
| O=C(O)CSCC(=O)Nc1cc(C(F)(F)F)ccc1Cl | 125% |
| CCCCNC(=O)c1ccc(OCC)cc1 | 97.9% |
